Test results published in PubChem BioAssay AID463173 (ICCB-Longwood Screening Facility, Harvard Medical School, 2010).
Hit rate of the full screen: of about 52,000 compounds, about 1,700 (3.3%) were called active. The full list was thinned out, with actives kept by preference. Values without a mark were called inactive. Cut-off read from the data, not from the text of the source: active = survival mostly below about 52% (no sharp cut-off); inactive = mostly above about 56%.

tested on: Wild type; assay: growth inhibition of S. aureus wild type versus tarO mutant, primary screen, teichoic acid synthesis inhibitors, RN4220, OD600 (AID 463173); details: S. aureus RN4220 wild type/DeltatarO growth, OD600, 18 h, hits give low values, screened at 18.75 µg/mL (by protocol)

| SMILES | survival |
| --- | --- |
| COC(=O)c1ccc(NC(=O)C(=O)NCC(c2cccnc2)N2CCc3ccccc32)cc1 (stereo unspecified) | 47% |
| CC(C)CCN(Cc1ccco1)C(=O)c1cc2c(s1)-c1ccccc1OC2 | 7% (active) |
| CCOC(=O)c1cnc2ccc(OC(F)(F)F)cc2c1Nc1ccccc1C(=O)O | 52% |
| CN(C)CCCNc1cc(N2CCN(C3CCCCC3)CC2)c2noc3c2c1C(=O)c1ccccc1-3 | 72% |
| Cc1cc(C)cc(NC(=O)CCS(=O)(=O)c2cccc3nsnc23)c1 | 64% |
| CCCSc1nc2c([nH]c3ccccc32)c(=O)n1C | 87% |
| COc1ccc2c(c1)c1c(c(=O)n(CCc3ccccc3)c(=O)n1Cc1ccc(Cl)cc1)n2C | 63% |
| O=S(=O)(c1cccc(Cl)c1)c1nnn2c1nc(NCc1ccc3c(c1)OCO3)c1sccc12 | 80% |
| CC1CCN(c2ncnc3c2c(-c2ccccc2)cn3-c2ccc(Br)cc2)CC1 | 72% |
| CCCC(=O)N1CCN(c2nc3c(OC)ccc(C)c3s2)CC1 | 14% (active) |
| COC(=O)c1cnc(N2CCN(c3ccccc3F)CC2)c2ccccc12 | 93% |
| CCOc1ccc(NC(=O)Cn2nnc(C(=O)NCc3cccs3)c2N)cc1 | 97% |
| Cc1cccc(OCC(=O)N(Cc2ccccc2)c2ccccn2)c1 | 87% |
| Cc1ccc(Cn2c(CNS(=O)(=O)c3ccc(F)c(Cl)c3)nc3cccnc32)cc1 | 134% |
| COC(=O)COc1ccc(Oc2nc(NC(C)(C)C)nc(N(C)C)n2)nn1 | 85% |
| CCOC(=O)c1cccc2c1N[C@@H](c1ccc(F)cc1)[C@H]1CC=C[C@@H]21 | 12% (active) |
| COCCn1c(C)cc(O)c(C(c2ccc(Cl)cc2)N2CCN(c3ccccc3)CC2)c1=O (stereo unspecified) | 65% |
| CCOc1cc(CNC(=O)CSc2n[nH]c(-c3ccccc3)n2)cc(OCC)c1OCC | 131% |
| O=C(NCCCN1CCN(c2ccccc2F)CC1)c1sc2ncccc2c1-n1cccc1 | 81% |
| COCCCNC(=O)CSc1nc2c(sc3ccccc32)c(=O)n1CCc1ccc(OC)c(OC)c1 | -6% (active) |
| COc1ccc(Cl)cc1NC(=O)Cn1nc(C(F)(F)F)c2c1CCC2 | 84% |

| SMILES | survival |
| --- | --- |
| COC(=O)c1c(NC(=O)COc2ccc(OC)cc2)sc2c1CCC(C)C2 (stereo unspecified) | 86% |
| CCS(=O)(=O)Nc1ccc(-c2cn3c(C)csc3n2)cc1 | 78% |
| O=C(NCc1ccc(F)cc1)C(=O)NCC(c1ccco1)S(=O)(=O)c1cccs1 (stereo unspecified) | 0% (active) |
| COc1cccc(NC(=O)CSc2cc(C)c3ccccc3n2)c1 | 73% |
| CC1CCc2onc(C(=O)N3CCN(c4ccccc4)CC3)c2C1 (stereo unspecified) | 121% |
| CCCOc1ccc(C2C(=O)N(C3CCCCC3)CC(=O)N2C2CCCCC2)cc1OC (stereo unspecified) | 77% |
| O=C(NCCc1ccccc1)c1cc(-c2ccc(Cl)cc2)on1 | 101% |
| O=C(O)c1cnc2ccccn2c1=O | 109% |
| O=C(NC1CC(=O)N(c2ccccc2)C1)c1ccc(S(=O)(=O)N2CCCCC2)cc1 (stereo unspecified) | -1% (active) |
| COc1ccccc1CNC(=O)c1cc2c(s1)-c1ccccc1OC2 | 92% |
| CCCn1c2ccccc2c2cnn(CC(=O)NCc3ccccc3Cl)c(=O)c21 | 120% |
| COC(=O)c1ccn(-c2nc(-c3ccc(Cl)cc3)cc(C(F)(F)F)n2)n1 | 9% (active) |
| Cc1ccc(Cl)cc1N1CCN(c2nc3ccc(C(=O)c4ccccc4)cc3n3cnnc23)CC1 | -6% (active) |
| C#CC(C)(CC)NC(=O)Cn1nnc(-c2ccc(OCc3ccccc3C)cc2)n1 (stereo unspecified) | 143% |
| CC1CCN(C(=O)Cn2c(SCC(=O)Nc3ccc(F)cc3)nc3ccccc32)CC1 | 70% |
| CCOc1ccccc1CNCCNC(=O)c1nonc1N | 128% |
| COc1cc2c(cc1OC)n(CC(=O)c1cccc(Cl)c1)c(=O)n1nc(CCn3nc(C)cc3C)nc21 | 74% |
| COc1ccc(NC(=O)Nc2nnc(N(CC(C)C)CC(C)C)s2)c(OC)c1 | 96% |
| COc1ccc(OCC(=O)Nc2ccc(-c3nc4cc(C)c(C)cc4o3)cc2)cc1 | 77% |
| CC1CCN(C(=O)c2c(NC(=O)c3ccccc3F)sc3c2CCC(C(C)(C)C)C3)CC1 (stereo unspecified) | -2% (active) |
| Cc1ccc2nc(SCc3nc(-c4ccccc4C)no3)[nH]c2c1 | 27% |

| SMILES | survival |
| --- | --- |
| Oc1ccccc1-c1nc(/C=C/c2ccc(F)cc2)nn1-c1ccccc1 | 34% |
| Cc1noc(-c2ccc(-c3noc(-c4ccc(Cl)cc4)n3)cc2)n1 | 87% |
| O=C(COc1ccc(Cl)cc1)NCCc1csc(-c2ccc(F)cc2)n1 | 73% |
| Cc1ccc2nc3c(c(Nc4ccc(C)c(C)c4)c2c1)CCC3 | 39% |
| CC1=C(c2ccc(C(C)C)cc2)S(=O)(=O)N=C1N1CCC(C(=O)NCc2ccco2)CC1 | 63% |
| CCOc1ccc(-c2c(C)nn3c(C)c(C(=O)NCCc4ccccc4)cnc23)cc1OCC | 53% |
| O=C(NCCNCc1ccccc1)c1ccco1 | 115% |
| COc1cccc(C2CC(=O)Nc3c2c(=O)n(C)c2nc4ccccc4n32)c1OC (stereo unspecified) | 67% |
| O=C(Nc1c(C(=O)N2CCN(c3ccc(F)cc3)CC2)oc2ccccc12)c1ccco1 | 88% |
| O=C(CSc1nc(-c2cccs2)nc2cc(=O)[nH]n12)Nc1cccc(C(F)(F)F)c1 | 128% |
| CCN(CC)c1ncnc2c1cnn2-c1cc(Cl)ccc1C | -6% (active) |
| CCOC(=O)c1cnc2c(C)cc(C)cc2c1Nc1ccccc1OCC | -1% (active) |
| CCOc1cc(-c2nc(-c3ccc(-c4ccccc4)nc3OCC)no2)cc(OCC)c1OCC | 60% |
| Cc1ccccc1Nc1c(-c2ccc(Cl)cc2)nc2c(C)cccn12 | 73% |
| CN(C)c1ccc(C2CC(c3c(O)n(C4CCCCC4)c(=O)[nH]c3=O)=Nc3ccccc3S2)cc1 (stereo unspecified) | 85% |
| CCN(CC)CCCNC(=O)c1c(C)oc2ncnc(N3CCOCC3)c12 | 136% |
| CCOC(=O)c1cc(S(=O)(=O)Nc2ccc(OC(F)(F)F)cc2)[nH]n1 | 87% |
| COc1ccc(C2CC(=O)c3cc(-c4nc(-c5cccc([N+](=O)[O-])c5)cs4)c(=O)n(-c4cc(C)cc(C)c4)c3C2)cc1 (stereo unspecified) | 80% |
| CC1=C(c2ccc(C)c(C)c2)S(=O)(=O)N=C1N1CCC(C(=O)N2CCCCC2)CC1 | 129% |
